Experimental findings from PubChem BioAssay (NCI) are described below.

Compounds without any hit were thinned out: in the full panel of roughly 83,000, 20% have a hit.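 Values shown are percent growth following 48 h exposure of cells in 96-well plates to a single concentration of compound; below 10 was considered active.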 A number with no mark means an inactive call. The source made the active and inactive calls.

Some test systems named below: SR leukemia; RPMI-8226 leukemia; OVCAR-8 ovarian; OVCAR-5 ovarian; SK-OV-3 ovarian; IGROV1 ovarian; OVCAR-3 ovarian; HS 578T breast; NCI/ADR-RES ovarian; OVCAR-4 ovarian.
Common to all, as to assay: NCI-60 one-dose screen, 48 h (100 = growth as untreated, 0 = no growth, -100 = all killed)
Conditions in all cases: 10 µM unless noted

In the case of `O=c1ccc(-c2nc(N3CCOCC3)c3ccccc3n2)c[nH]1`, the growth in the assay on SR leukemia was 100%; in the assay on RPMI-8226 leukemia, 101%; in the assay with OVCAR-8 ovarian it was 110%; in the assay with OVCAR-5 ovarian it was 83.2%; in the assay on SK-OV-3 ovarian it was 105%; in the assay with IGROV1 ovarian it was 107%. In addition, the growth in the assay with OVCAR-3 ovarian was 101%; with HS 578T breast it was 62.5%; in the assay with NCI/ADR-RES ovarian it was 96.9%.

On to `COc1ccc2c(c1)C(=O)CC(c1ccccc1OC)O2` (centres undefined), for which the growth in the assay with SR leukemia was 89.3%; with RPMI-8226 leukemia, 105%; in the assay on OVCAR-8 ovarian it was 100%; with OVCAR-5 ovarian, 108%; in the assay with SK-OV-3 ovarian it was 104%; in the assay with IGROV1 ovarian it was 79.3%. The growth was 117% in the assay on OVCAR-3 ovarian, 101% with HS 578T breast and 86% in the assay with NCI/ADR-RES ovarian.

For the compound `COc1ccc(C(=O)c2cc(C)c(OC)c(C)c2)c(OC)c1NC(C)=O`, the growth is 29.3% in the assay on SR leukemia; 21.2% with RPMI-8226 leukemia; 16.9% in the assay with OVCAR-8 ovarian; 37.8% in the assay on OVCAR-5 ovarian; 61.6% in the assay on OVCAR-4 ovarian; 11% in the assay on SK-OV-3 ovarian. The growth with IGROV1 ovarian is 31.5%; with HS 578T breast, 14.4%; in the assay on NCI/ADR-RES ovarian, 0.837% (active).

Consider `COc1cccc(-c2nc3occn3c2-c2ccnc(NCCNS(=O)(=O)c3cccc4ccccc34)n2)c1`, for which the growth is 110% with SR leukemia; 102% in the assay on RPMI-8226 leukemia; 97.4% in the assay on OVCAR-8 ovarian; 123% with OVCAR-5 ovarian; 83.5% with SK-OV-3 ovarian; 89% with IGROV1 ovarian. In addition, the growth with OVCAR-3 ovarian is 103%; with HS 578T breast, 105%; in the assay with NCI/ADR-RES ovarian, 98.8%.

With `c1ccc2c(-c3c[nH]c4ccccc34)c3c(cc2c1)[nH]c1ccccc13`, the growth in the assay on SR leukemia is 29.4%; in the assay with OVCAR-8 ovarian it was 90.7%; with OVCAR-5 ovarian, 96%; with OVCAR-4 ovarian, 57.8%; in the assay with SK-OV-3 ovarian it was 84.5%; in the assay with IGROV1 ovarian, 69%. In addition, the growth is 84.1% with HS 578T breast and 56.6% in the assay on NCI/ADR-RES ovarian.

Take `O=C1c2ccccc2C(=O)c2c([N+](=O)[O-])ccc(Cl)c21`: the growth in the assay on SR leukemia was 54%; with OVCAR-8 ovarian it was 75.2%; in the assay on OVCAR-5 ovarian it was 135%; in the assay on OVCAR-4 ovarian, 62.2%; in the assay on SK-OV-3 ovarian, 112%; in the assay on IGROV1 ovarian it was 71.5%. Also, the growth in the assay with OVCAR-3 ovarian was 57.1%; in the assay on HS 578T breast it was 98.8%; in the assay on NCI/ADR-RES ovarian it was 92.4%.

Regarding `CN1CCN(C(=O)[C@]23CCC(C)(C)C[C@H]2C2=CC[C@@H]4[C@@]5(C)C/C(=C/c6ccncc6)C(=O)C(C)(C)[C@@H]5CC[C@@]4(C)[C@]2(C)CC3)CC1`, the growth in the assay with SR leukemia is 7.07% (active); with OVCAR-8 ovarian, 55.3%; with OVCAR-5 ovarian, 86.9%; with OVCAR-4 ovarian, 57.4%; in the assay with SK-OV-3 ovarian, 77.6%; in the assay with IGROV1 ovarian it was 74.4%. In addition, the growth with OVCAR-3 ovarian is 47.2%; with HS 578T breast, 50.4%; in the assay on NCI/ADR-RES ovarian it was 56.3%.

With `N=C1C(c2nc3ccccc3s2)=C(O)CN1c1cc(Cl)cc(Cl)c1`, the growth in the assay on SR leukemia is 7.21% (active); in the assay on OVCAR-8 ovarian, 67.2%; in the assay with OVCAR-5 ovarian, 87%; in the assay with OVCAR-4 ovarian, 131%; in the assay on SK-OV-3 ovarian, 99.4%; in the assay with IGROV1 ovarian, 52.5%. The values for the growth with OVCAR-3 ovarian, in the assay on HS 578T breast and in the assay with NCI/ADR-RES ovarian were 87.2%, 52.7% and 78.9%, respectively.

For `C=C1C(=O)O[C@H]2[C@H]1CC/C(COC(=O)NCc1c[nH]c3ccc(F)cc13)=C\CC[C@@]1(C)O[C@@H]21`, the growth in the assay on SR leukemia was 13%; in the assay on OVCAR-8 ovarian, 0.654% (active); with OVCAR-5 ovarian, -30.6% (active); in the assay on OVCAR-4 ovarian, 11.9%; with SK-OV-3 ovarian it was 93.7%; in the assay on IGROV1 ovarian it was -46.7% (active). For the same compound, the growth in the assay on OVCAR-3 ovarian was -75.6% (active); with HS 578T breast it was 50%; with NCI/ADR-RES ovarian it was 59.7%.

With `COc1ccc(N2CCN(c3ccc(NC4=C(Cl)C(=O)c5ncccc5C4=O)cc3)CC2)cc1`, the growth in the assay on SR leukemia is 12.9%; with OVCAR-8 ovarian, 32.9%; in the assay on OVCAR-5 ovarian, 84.4%; in the assay on OVCAR-4 ovarian, 28.8%; with SK-OV-3 ovarian, 75.9%; in the assay with IGROV1 ovarian, -49.7% (active). The figures for the growth in the assay with OVCAR-3 ovarian, in the assay on HS 578T breast and with NCI/ADR-RES ovarian were -3.66% (active), 36.3% and 83%, respectively.

In the case of `CCCCOc1ccc(/C=N/Nc2cc(C)nc3ccc(Br)cc23)cc1`, the growth is -9.77% (active) in the assay with SR leukemia; -50.1% (active) in the assay with OVCAR-8 ovarian; 100% in the assay on OVCAR-5 ovarian; 44% in the assay on OVCAR-4 ovarian; 91.5% in the assay on SK-OV-3 ovarian; 10% with IGROV1 ovarian. In addition, the growth is -53% (active) in the assay on OVCAR-3 ovarian, 86.8% in the assay with HS 578T breast and 83.8% in the assay with NCI/ADR-RES ovarian.

Take `O=S(=O)(NCCNc1nccc(-c2c(-c3cccc(F)c3)nc3sccn23)n1)c1ccc(Cl)cc1`: the growth in the assay with SR leukemia was 40.6%; in the assay on OVCAR-8 ovarian, 53.6%; with OVCAR-5 ovarian, 93.3%; in the assay on OVCAR-4 ovarian it was 63.6%; with SK-OV-3 ovarian, 94.9%; in the assay with IGROV1 ovarian, 15.8%. The results for the growth in the assay on OVCAR-3 ovarian, in the assay on HS 578T breast and in the assay on NCI/ADR-RES ovarian were 65.4%, 72.5% and 67.7%, respectively.

Turning to `CCC(=O)Oc1ccc(/C(=C(\C)c2ccccc2)c2ccc(OCCN3CCCCC3)cc2)cc1`, the growth with SR leukemia is 20.3%; in the assay with OVCAR-8 ovarian, 81.6%; with OVCAR-5 ovarian, 90.9%; in the assay on OVCAR-4 ovarian, 80.6%; in the assay with SK-OV-3 ovarian, 75.5%; in the assay on IGROV1 ovarian, 93.8%. The values for the growth with OVCAR-3 ovarian, in the assay on HS 578T breast and in the assay with NCI/ADR-RES ovarian were 84.3%, 72.9% and 74.8%, respectively.

For `NS(=O)(=O)c1ccc(Cn2c(SCC(=O)N/N=C/c3ccccc3O)nc3ccccc3c2=O)cc1`, the growth with SR leukemia was 26.6%; in the assay on OVCAR-8 ovarian it was 44.3%; in the assay with OVCAR-5 ovarian, 68.4%; with OVCAR-4 ovarian, 40.7%; in the assay on SK-OV-3 ovarian, 73%; with IGROV1 ovarian, 62.3%. For the same compound, the growth in the assay on HS 578T breast was 71.6%; with NCI/ADR-RES ovarian it was 98.3%.
